Values without a mark were called inactive.
Each target was assayed with C#CCNC(=O)CCSSCCC(=O)NCCc1ccc(C=O)c(C=O)c1 (assay: lysine labeling ratio R10:1 (500 µM / 50 µM probe), SILAC-ABPP in living cells; higher = lower intrinsic lysine reactivity toward the probe, active = 2 or less). Details: HeLa; probe concentrations 500 vs 50 µM.
Method in brief: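 Living SILAC light and heavy HeLa cells in PBS at room temperature were treated with an alkyne-tagged, disulfide-linked lysine probe at 50 µM or 500 µM, with forward and reverse label swaps. The mixed lysates were clicked to biotin-azide, digested with trypsin, captured on neutravidin, released with DTT, alkylated and run by LC-MS/MS on a TIMS-TOF Pro. R for each lysine is the filtered median high-probe/low-probe MS1 peptide ratio, taken again as the median over forward and reverse replicates. Any value above 20 is set to 20.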

Sequence of UniProt Q15149 (Q15149 whole entry): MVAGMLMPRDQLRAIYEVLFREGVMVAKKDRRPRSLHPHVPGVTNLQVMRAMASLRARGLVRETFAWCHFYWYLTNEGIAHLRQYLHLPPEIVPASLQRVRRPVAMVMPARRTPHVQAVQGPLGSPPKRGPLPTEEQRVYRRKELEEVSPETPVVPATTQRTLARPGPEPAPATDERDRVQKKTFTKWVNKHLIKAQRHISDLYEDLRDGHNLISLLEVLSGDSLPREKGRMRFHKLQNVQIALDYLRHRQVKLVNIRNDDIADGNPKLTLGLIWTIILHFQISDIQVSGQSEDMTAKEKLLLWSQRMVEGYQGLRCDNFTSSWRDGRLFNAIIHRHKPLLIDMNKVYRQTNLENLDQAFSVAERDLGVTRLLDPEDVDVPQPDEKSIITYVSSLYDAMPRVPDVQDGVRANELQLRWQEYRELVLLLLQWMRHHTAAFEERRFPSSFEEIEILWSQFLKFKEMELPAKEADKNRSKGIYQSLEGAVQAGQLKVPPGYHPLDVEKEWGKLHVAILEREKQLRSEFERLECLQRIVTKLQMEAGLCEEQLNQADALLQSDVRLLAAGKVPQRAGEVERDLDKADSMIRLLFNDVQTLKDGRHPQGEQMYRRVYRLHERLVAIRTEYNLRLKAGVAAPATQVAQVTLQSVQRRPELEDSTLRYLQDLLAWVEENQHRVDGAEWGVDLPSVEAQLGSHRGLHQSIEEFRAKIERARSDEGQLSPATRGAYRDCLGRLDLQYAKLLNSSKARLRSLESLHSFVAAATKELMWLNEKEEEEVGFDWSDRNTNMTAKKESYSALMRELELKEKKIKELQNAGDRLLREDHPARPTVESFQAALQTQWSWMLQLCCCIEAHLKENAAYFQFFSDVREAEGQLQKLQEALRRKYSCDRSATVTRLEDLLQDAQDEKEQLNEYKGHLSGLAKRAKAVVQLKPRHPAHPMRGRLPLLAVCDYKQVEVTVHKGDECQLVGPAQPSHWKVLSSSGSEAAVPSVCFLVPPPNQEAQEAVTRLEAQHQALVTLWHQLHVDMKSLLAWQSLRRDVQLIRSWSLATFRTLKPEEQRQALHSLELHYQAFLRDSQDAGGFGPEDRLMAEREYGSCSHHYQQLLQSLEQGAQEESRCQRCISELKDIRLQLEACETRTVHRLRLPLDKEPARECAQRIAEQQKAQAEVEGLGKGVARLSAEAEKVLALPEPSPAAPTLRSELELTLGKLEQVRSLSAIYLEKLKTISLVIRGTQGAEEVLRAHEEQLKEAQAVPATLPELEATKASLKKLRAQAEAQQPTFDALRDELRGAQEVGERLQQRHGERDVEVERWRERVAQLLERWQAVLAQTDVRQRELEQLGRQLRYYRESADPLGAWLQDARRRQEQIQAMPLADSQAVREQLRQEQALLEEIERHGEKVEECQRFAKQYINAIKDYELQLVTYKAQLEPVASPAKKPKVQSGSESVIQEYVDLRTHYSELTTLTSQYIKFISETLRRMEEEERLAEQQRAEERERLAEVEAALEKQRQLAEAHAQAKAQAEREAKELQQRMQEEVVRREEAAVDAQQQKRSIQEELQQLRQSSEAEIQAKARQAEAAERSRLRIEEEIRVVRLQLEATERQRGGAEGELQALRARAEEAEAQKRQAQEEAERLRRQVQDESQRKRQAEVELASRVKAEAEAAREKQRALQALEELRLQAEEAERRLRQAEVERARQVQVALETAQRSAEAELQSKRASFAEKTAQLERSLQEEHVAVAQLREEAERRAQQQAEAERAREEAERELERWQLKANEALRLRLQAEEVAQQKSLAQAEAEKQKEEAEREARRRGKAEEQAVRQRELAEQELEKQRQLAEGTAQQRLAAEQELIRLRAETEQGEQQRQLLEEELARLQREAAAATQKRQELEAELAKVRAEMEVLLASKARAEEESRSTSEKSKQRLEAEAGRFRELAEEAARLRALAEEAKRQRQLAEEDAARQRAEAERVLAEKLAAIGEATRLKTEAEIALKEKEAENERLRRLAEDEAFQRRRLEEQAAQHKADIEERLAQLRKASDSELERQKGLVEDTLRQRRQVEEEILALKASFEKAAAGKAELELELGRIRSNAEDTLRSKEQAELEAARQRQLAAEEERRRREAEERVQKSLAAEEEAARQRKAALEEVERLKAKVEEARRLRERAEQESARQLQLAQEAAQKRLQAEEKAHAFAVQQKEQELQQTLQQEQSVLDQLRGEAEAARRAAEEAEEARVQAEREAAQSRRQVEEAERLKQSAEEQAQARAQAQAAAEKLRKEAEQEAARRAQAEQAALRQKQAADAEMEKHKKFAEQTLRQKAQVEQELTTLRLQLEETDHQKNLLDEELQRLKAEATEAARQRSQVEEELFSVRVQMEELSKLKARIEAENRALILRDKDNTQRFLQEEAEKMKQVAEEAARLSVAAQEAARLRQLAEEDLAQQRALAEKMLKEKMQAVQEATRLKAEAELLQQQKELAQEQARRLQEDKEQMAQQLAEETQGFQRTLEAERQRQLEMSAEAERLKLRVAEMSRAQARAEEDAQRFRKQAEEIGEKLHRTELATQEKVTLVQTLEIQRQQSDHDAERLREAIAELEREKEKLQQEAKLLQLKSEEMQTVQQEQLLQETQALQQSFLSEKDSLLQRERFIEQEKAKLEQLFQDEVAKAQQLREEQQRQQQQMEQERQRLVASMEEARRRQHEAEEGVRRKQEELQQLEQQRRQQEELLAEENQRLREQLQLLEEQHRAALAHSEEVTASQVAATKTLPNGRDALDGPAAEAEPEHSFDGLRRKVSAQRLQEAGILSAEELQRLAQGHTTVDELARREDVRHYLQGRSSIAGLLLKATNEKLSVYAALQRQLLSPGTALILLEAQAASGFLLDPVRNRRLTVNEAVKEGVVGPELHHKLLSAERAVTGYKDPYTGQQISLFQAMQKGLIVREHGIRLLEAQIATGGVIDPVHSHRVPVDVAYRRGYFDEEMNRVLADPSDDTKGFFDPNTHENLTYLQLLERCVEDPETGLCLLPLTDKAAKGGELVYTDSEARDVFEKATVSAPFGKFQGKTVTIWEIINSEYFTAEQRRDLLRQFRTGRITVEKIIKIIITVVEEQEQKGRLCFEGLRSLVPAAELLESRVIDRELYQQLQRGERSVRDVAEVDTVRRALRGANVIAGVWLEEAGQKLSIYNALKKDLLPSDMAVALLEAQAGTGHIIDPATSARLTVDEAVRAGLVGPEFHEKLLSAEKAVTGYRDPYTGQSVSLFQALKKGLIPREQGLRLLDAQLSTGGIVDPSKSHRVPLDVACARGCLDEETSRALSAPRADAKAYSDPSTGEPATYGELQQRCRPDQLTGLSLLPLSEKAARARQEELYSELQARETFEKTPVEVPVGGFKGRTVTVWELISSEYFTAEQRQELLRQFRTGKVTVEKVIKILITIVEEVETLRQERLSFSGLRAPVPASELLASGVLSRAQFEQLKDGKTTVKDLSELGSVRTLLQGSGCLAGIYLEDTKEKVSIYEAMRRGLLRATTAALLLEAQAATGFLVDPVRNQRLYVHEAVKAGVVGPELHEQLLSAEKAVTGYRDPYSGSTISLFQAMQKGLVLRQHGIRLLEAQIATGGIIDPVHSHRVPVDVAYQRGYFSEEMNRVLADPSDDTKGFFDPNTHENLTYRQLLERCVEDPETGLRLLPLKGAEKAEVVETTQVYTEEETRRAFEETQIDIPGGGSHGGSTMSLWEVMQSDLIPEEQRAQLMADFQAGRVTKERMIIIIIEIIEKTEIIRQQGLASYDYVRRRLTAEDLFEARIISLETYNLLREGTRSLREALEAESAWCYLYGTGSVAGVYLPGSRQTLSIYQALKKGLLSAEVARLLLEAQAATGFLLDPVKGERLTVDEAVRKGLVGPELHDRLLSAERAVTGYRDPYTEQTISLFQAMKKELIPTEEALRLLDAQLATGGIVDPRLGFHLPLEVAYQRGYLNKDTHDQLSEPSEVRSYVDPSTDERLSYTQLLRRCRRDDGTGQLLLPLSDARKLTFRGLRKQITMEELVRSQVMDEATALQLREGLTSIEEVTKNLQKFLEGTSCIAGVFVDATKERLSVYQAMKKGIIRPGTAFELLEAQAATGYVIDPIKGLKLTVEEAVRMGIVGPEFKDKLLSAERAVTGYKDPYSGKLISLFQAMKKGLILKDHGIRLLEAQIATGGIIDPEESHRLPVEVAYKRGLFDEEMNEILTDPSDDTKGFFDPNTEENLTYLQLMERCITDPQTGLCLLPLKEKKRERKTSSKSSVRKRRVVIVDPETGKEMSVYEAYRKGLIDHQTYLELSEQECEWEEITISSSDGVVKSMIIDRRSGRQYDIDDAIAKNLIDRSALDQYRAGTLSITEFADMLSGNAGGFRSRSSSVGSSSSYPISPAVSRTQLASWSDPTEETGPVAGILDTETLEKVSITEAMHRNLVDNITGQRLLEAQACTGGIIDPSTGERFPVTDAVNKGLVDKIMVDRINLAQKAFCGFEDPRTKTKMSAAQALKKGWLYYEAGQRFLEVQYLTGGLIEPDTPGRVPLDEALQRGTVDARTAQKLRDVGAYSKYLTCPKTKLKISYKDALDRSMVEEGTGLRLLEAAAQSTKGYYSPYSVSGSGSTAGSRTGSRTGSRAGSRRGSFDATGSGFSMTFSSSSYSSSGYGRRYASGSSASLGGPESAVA
Sequence of UniProt P15328 (P15328 whole entry, looked up): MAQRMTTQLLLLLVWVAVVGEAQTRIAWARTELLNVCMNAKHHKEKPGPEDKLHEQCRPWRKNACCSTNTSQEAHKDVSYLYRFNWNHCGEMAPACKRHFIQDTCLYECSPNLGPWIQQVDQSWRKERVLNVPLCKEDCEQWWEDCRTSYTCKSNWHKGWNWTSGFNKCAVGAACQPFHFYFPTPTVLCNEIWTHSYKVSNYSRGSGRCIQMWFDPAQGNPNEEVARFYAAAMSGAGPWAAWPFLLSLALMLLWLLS
Sequence of UniProt Q16629 (Q16629 whole entry): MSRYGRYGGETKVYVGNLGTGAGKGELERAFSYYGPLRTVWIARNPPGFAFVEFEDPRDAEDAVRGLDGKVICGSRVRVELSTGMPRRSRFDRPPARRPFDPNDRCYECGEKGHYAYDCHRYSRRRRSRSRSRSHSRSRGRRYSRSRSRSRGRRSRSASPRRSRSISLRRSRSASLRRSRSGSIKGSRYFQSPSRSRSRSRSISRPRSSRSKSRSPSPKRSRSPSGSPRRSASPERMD

Target	lysine labeling ratio R10:1
PTPRM (lysine site: K234) (UniProt P28827)	1.53 (active)
CALD1 (lysine site: K534) (UniProt Q05682)	0.785 (active)
IGF2R (lysine site: K2197) (UniProt P11717)	8.12
FOLR1 (lysine site: K76) (UniProt P15328)	3.42
ROR2 (lysine site: K382) (UniProt Q01974)	1.95 (active)
YWHAQ (lysine site: K85) (UniProt P27348)	4.79
FLNA (lysine site: K1593) (UniProt P21333)	2.69
UniProt Q15149 (lysine site: K4027)	2.34
UniProt Q15149 (lysine site: K4173)	1.95 (active)
PLXNA1 (lysine site: K1084) (UniProt Q9UIW2)	2.49
SLC3A2 (lysine site: K299) (UniProt P08195)	6.33
SLC25A13 (lysine site: K408) (UniProt Q9UJS0)	2.67
CD151 (lysine site: K132) (UniProt P48509)	2.31
TSPAN6 (lysine site: K179) (UniProt O43657)	1.94 (active)
MCAM (lysine site: K286) (UniProt P43121)	2.67
TM9SF2 (lysine site: K328) (UniProt Q99805)	0.928 (active)
HMOX1 (lysine site: K39) (UniProt P09601)	1.45 (active)
UniProt Q15149 (lysine site: K2129)	3.49
PRDX5 (lysine site: K142) (UniProt P30044)	1.62 (active)
UniProt P61978 (lysine site: K198)	1.88 (active)

Target	lysine labeling ratio R10:1
FOLR1 (lysine site: K52) (UniProt P15328)	12.6
UniProt Q15149 (lysine site: K1175)	1.67 (active)
ERLIN2 (lysine site: K205) (UniProt O94905)	3.71
GPC1 (lysine site: K338) (UniProt P35052)	7.36
LAMB1 (lysine site: K1368) (UniProt P07942)	1.59 (active)
TF (lysine site: K135) (UniProt P02787)	1.26 (active)
UniProt Q8WXI7 (lysine site: K12309)	6.26
TLN1 (lysine site: K875) (UniProt Q9Y490)	7.4
HSPB1 (lysine site: K123) (UniProt P04792)	2.35
SERBP1 (lysine site: K76) (UniProt Q8NC51)	1.17 (active)
UniProt Q16629 (lysine site: K70)	1.67 (active)
SPTBN1 (lysine site: K1459) (UniProt Q01082)	0.588 (active)
KIRREL (lysine site: K113) (UniProt Q96J84)	2.15
MSN (lysine site: K165) (UniProt P26038)	3.56
CSF2RA (lysine site: K108) (UniProt P15509)	0.663 (active)
ATAD3B (lysine site: K505) (UniProt Q5T9A4)	0.98 (active)
RPL5 (lysine site: K197) (UniProt P46777)	1.37 (active)
HSPA5 (lysine site: K523) (UniProt P11021)	3.39
UniProt Q15149 (lysine site: K932)	6.51
ITGA3 (lysine site: K895) (UniProt P26006)	2.18
